Bioassay records: PubChem BioAssay, Buhrlage Lab, Dana-Farber Cancer Institute and Novartis Institutes for BioMedical Research (Cambridge, Mass)
Sampled rows, rich in hits. Any-hit rate of the full collection: about 1.8%.
USP10 inh = inhibitors of human USP10 deubiquitinase | Ubiquitin carboxyl-terminal hydrolase 10 (Homo sapiens), Q14694 | purified USP10, Ub-rhodamine fluorescence, 60 min | inhibition, % at 20 µM | actives 1.1% (n = 47,000) | AID 1645856, 2021
USP7 inh = inhibitors of human USP7 deubiquitinase | inhibition, % at 20 µM | AID 1645854, 2021 | actives 0.3% (n = 47,000) | purified USP7, Ub-rhodamine cleavage fluorescence
UCHL1 block = inhibitors of human UCHL1 deubiquitinase; AID 1645859, 2021; Ubiquitin carboxyl-terminal hydrolase isozyme L1 (Homo sapiens), P09936; actives 0.2% (n = 47,000); inhibition, % at 20 µM; purified UCHL1, Ub-rhodamine cleavage fluorescence
OTUD3 inh = inhibitors of human OTUD3 deubiquitinase; OTU domain-containing protein 3 (Homo sapiens), Q5T2D3; purified OTUD3, Ub-rhodamine fluorescence, 2 h; inhibition, % at 25 µM; actives 0.7% (n = 47,000)
An asterisk follows results filed as active. No stated cut-off is given here; in the data, active means inhibition above about 30%; inactive means the rest.

SMILES | USP10 inh | USP7 inh | UCHL1 block | OTUD3 inh
COc1ccc(OC)c(NC(=O)c2sc(-c3ccccc3)nc2C)c1 | 17 | -12 | 8 | 48*
CC(C)[C@H](N)C(=O)N1CCC2(CC1)CO[C@@H]([C@@]1(C)CC[C@H](O)C(C)(C)O1)C2 | -1 | -1 | -3 | -16
Oc1cc(O)cc(/C=C/c2ccc(O)c(O)c2)c1 | -4 | -140 | 1 | 47*
Cc1cc(-c2nccn2C)nc(CC2CCN(C(=O)c3ccccn3)CC2)n1 | -3 | 5 | 4 | 5
COc1ccc(C)cc1NC(=O)CN1C(=O)C2CCCC2=Nc2ccccc21 (stereo not given) | 25 | 8 | 3 | 35*
Cc1noc(-c2cc(=O)n(CC(=O)Nc3ccccc3Cl)c3ccccc23)n1 | 34* | 6 | 2 | -5
COc1ccc2c(C)c(CC(=O)N3CCC[C@H]3C(=O)O)c(=O)oc2c1C | 2 | -154 | 2 | 32*
COc1ccc(/C=C/C(=O)N2CCCc3ccccc32)cc1OC | 2 | 10 | 3 | 3
CCc1ccc(NC(=O)CSc2nc(-c3ccccc3C)nc3cc(=O)[nH]n23)cc1 | 24 | 4 | 1 | 0
Cc1ccc(Nc2nc(O)c(CC(=O)Nc3ccc(C)cc3C)s2)cc1 | 38* | 16 | 0 | 20
COc1cc([N+](=O)[O-])ccc1NC(=O)COC(=O)Cc1c[nH]c2ccccc12 | 12 | -13 | 2 | -7
O=C(Cn1c(=O)n(CC2CCC(C(=O)NC3CCCC3)CC2)c(=O)c2ccccc21)NCCC1=CCCCC1 (stereo not given) | 34* | 6 | 2 | 22
COc1ccccc1/C=C/C(=O)Nc1nc2n(n1)C(c1ccc(Cl)cc1)CC(=O)N2 (stereo not given) | 11 | 0 | 1 | 37*
CCc1[nH]c(=O)cc2cc(OC)c(OC)cc12 | 79* | -51 | 48* | 92*
Cc1ccc(N(Cc2nc3nc(C)c(Cl)c(C)n3n2)C(=O)CC(C)C)cc1 | 2 | -1 | 0 | 3
O=C1C(O)=C(c2ccc(O)cc2)C(=O)C(O)=C1c1ccccc1 | 8 | -66 | 0 | 33*
CCN(C(=O)c1cc2c(=O)n3cc(C)ccc3nc2n1Cc1ccccc1)C1CCCCC1 | 4 | 1 | 1 | 0
Cc1nc2nc(C(c3ccccc3)c3ccccc3)[nH]n2c(=O)c1Cc1ccccc1 | 34* | 11 | 3 | -6
CC(C)(C)n1ncc2c(=O)n(CC(=O)OCc3ccccc3)cnc21 | -1 | 0 | 1 | -3
Cn1c(SCc2nc(-c3ccccc3)no2)nnc1-c1ccc2c(c1)OCCO2 | 0 | 0 | 2 | 8
O=C(c1cccnn1)N1CCCCC1c1ncc(Cc2ccccc2)o1 (stereo not given) | -1 | -2 | 1 | 4
CCOc1ccccc1NC(=O)COC(=O)C(c1ccccc1)c1ccccc1 | 10 | 14 | 7 | 34*
CS(=O)(=O)N1CCN(c2ccccc2NC(=O)COc2ccc(Br)cc2)CC1 | 72* | 63* | 9 | 0
CCC[C@H]1O[C@@H]2CC(=O)O[C@@H]2C2=C1C(=O)c1c(O)cccc1C2=O | -14 | -40 | 14 | 52*
COc1ccccc1-c1ccc([C@H]2C[C@@H](NC(C)=O)[C@@H]3CCCC[C@H]3O2)cc1 | 0 | 4 | 6 | 11
SMILES | USP10 inh | USP7 inh | UCHL1 block | OTUD3 inh
CCCCNC(=O)CSc1nnc(-c2cc3ccccc3n2C)o1 | 12 | 5 | 4 | 31*
COc1cc2c(cc1OC)-c1cc(NCc3cc(OC)c(OC)c(OC)c3)nc(=O)n1CC2 | -8 | -3 | -6 | 41*
O=C(COc1ccc(N2CC(C(=O)NCc3ccccc3)CC2=O)cc1)Nc1ccccc1Cl (stereo not given) | 49* | 26 | 0 | 13
COc1ccc(C(=O)Nc2ccccc2C(=O)NC(Cc2ccc(O)cc2)C(=O)NNC(=O)c2ccccc2Cl)cc1 (stereo not given) | 62* | 12 | 3 | 75*
COc1ccc2c(C)c(CCC(=O)N3CC[C@@]4(O)CCCC[C@H]4C3)c(=O)oc2c1C | -2 | 0 | -2 | -2
CCC(C)NC(=O)Cn1c(=O)n(-c2ccccc2)c(=O)c2ccc(C(=O)NCc3ccco3)cc21 (stereo not given) | 7 | -5 | 4 | 32*
CC(C)CC[C@H]1O[C@@H](CC(=O)O)Cc2cc3c(c(O)c21)C(=O)c1sc(=O)n(C)c1C3=O | -6 | -63 | 25 | 70*
CC(C)OCCCN1C(=O)C2C(C(=O)Nc3ccc(Oc4ccccc4)cc3)C3C=CC2(O3)C1C(=O)NC1CCCCC1 (stereo not given) | 5 | -15 | 3 | 33*
COc1ccc(-n2nnc(-c3nc(-c4ccccc4F)no3)c2N)cc1 | 5 | 5 | 0 | 1
C[C@H](Cc1cc2c(cc1O)OCO2)[C@@H](C)Cc1cc2c(cc1O)OCO2 | 84* | 19 | 25 | 93*
COc1ccc(OC)c(NC(=O)Cn2c(=O)n(C3CCCCC3)c(=O)c3ccccc32)c1 | 43* | -3 | -3 | 12
C=CCN(C(=O)c1cc2c(Cl)nc3ccccc3c2s1)c1ccccc1 | -2 | 0 | -1 | -17
CC(=O)O[C@@H](C/C=C(\C)C(=O)O)[C@@H](C)[C@H]1C[C@H](OC(C)=O)[C@@]2(C)C3=CC[C@H]4C(C)(C)[C@H](O)CC[C@]4(C)C3=CC[C@]12C | 52* | 14 | 3 | 17
O=C(c1ccc2n[nH]nc2c1)N1C[C@H]2CC[C@@H](Nc3cnccn3)[C@H]2C1 | -3 | 2 | -2 | -6
OCCNc1ncnc2c1c(-c1ccccc1)cn2-c1cccc(C(F)(F)F)c1 | -4 | 1 | -2 | -1
O=C(CSc1nc2cc(C(F)(F)F)ccc2s1)NCC(=O)c1ccccc1 | 45* | 59* | 21 | -8
Cc1sc2nc(CSc3nc4ccccc4c(=O)n3CC3CCCO3)[nH]c(=O)c2c1C (stereo not given) | -5 | -74 | -64 | -131
CCc1ccc(OCCn2c(CCNC(=O)C3CCCCC3)nc3ccccc32)cc1 | 28 | 13 | 3 | 18
O=C(NCCc1nc2ccccc2n1CCOc1ccccc1Cl)C1CCCCC1 | 38* | 22 | 2 | 25
C[C@H]1C(=O)c2c(O)cc(O)cc2O[C@@H]1c1ccc(O)cc1 | 5 | 3 | 4 | 24
O=C(c1ccc2occc2c1)N1CCC(S(=O)(=O)c2ccc(-c3ccco3)cc2)CC1 | 33* | 52* | 52* | 14
CC(C)CNC(=O)c1cccc(N2C(=O)C(C)(C)CS2(=O)=O)c1 | 1 | 4 | -1 | 7
